Bioassay records as filed in PubChem.
Compounds with a hit are over-represented: about 12% of the library has one in this group of screens.
SARS PLP yeast: SARS-CoV PLP inhibition in yeast | S. cerevisiae expressing SARS-CoV PLpro, growth rescue | Potency, µM (series often up to 32.9 µM), without a hit: top-dose activity, positive = growth rescue, most hits filed as activators | hit rate 0.19% among 330,000 | AID 485353; calls by dose curve; further: 0% is about no effect; nearly all actives have a fitted effect of over 55% in size
Pf growth 96h: P. falciparum growth inhibition at 96 hour, primary screen for plastid delayed-death inhibitors. Potency, µM (top dose mostly 28.7 µM), inactives show at the highest dose activity change, negative = inhibition, usual class: inhibitors. hit rate 6.9% among 320,000. P. falciparum luciferase reporter growth, 96 h. AID 504834; further: on the % scale 0 is the no-effect control and ±100 the full control effect
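P. falciparum expressing integrated firefly luciferase, in erythrocytes at 2% hematocrit, 0.05% parasitemia, incubated with compounds 96 h at 37 C, 5% CO2. Growth inhibition read as loss of luminescence; two-generation exposure targets delayed-death apicoplast inhibitors.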
Sm TGR inh: blocks Schistosoma mansoni thioredoxin glutathione reductase | Q962Y6 | purified TGR, DTNB reduction, TNB absorbance 405 nm | Potency, µM (series often up to 114 µM), for inactives: at the top dose activity change, negative = inhibition, usual class: inhibitors | hit rate 3% among 360,000; further: on the % scale 0 is the no-effect control and ±100 the full control effect; nearly all actives have a fitted effect of over 60% in size
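Kinetic colorimetric format: TGR-catalysed, NADPH-driven DTNB reduction monitored via TNB absorbance. Enzyme dispensed at 20 nM; compound exposure 15 min at room temperature before reaction start.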
Pf growth 48h: inhibits P. falciparum growth in the first generation, 48 h | P. falciparum luciferase growth in erythrocytes, 48 h | AID 504832 | hit rate 5.9% among 310,000 | Potency, µM (series often up to 28.7 µM), inactives show at the highest dose activity change, negative = inhibition, hits mostly inhibitors; further: on the % scale 0 is the no-effect control and ±100 the full control effect
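Firefly luciferase activity from engineered P. falciparum reports growth; inhibitors lower the luminescent signal. Cultures contained 2% hematocrit erythrocytes at 0.1% final parasitemia.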
* marks the source's active call; other numbers are inactive results; [ ] = dose if it differs, or a comment. Unless noted, the call rests on the fitted dose curve; in most records, active means well fitted curve in the direction sought with a large enough effect; inconclusive means small, poorly fitted or top-dose-only effect, or another doubt; inactive means no such curve, though single readings can be large; an effect the other way counts as inactive or inconclusive. Potency means the concentration at half of the fitted maximal effect.

Cc1nn(CCc2nc(-c3ccco3)cs2)c2[nH]c(=O)cc(C(F)(F)F)c12 was read as SARS PLP yeast 2.4%, Pf growth 96h 9.28µM* and Sm TGR inh -2.1%[11.4 µM].
For COc1ccc(CNC(=O)Cc2ccc(NC(=O)N3CCSc4ncccc43)cc2)cc1OC the results were Sm TGR inh 2.0%.
`O=[N+]([O-])c1ccc(/C=N\N2CCN(c3ccc(Cl)cc3)CC2)cc1` gave SARS PLP yeast 18.2%, Pf growth 96h 60.4%, Sm TGR inh -25.0% and Pf growth 48h 57.6%.
CSc1ncccc1C(=O)NCc1nnc2ccccn12 was read as SARS PLP yeast -0.1%.
For CNC(=O)N(O)C1N(c2ccccc2)C(=S)SC1(C)C (centres undefined) the results were SARS PLP yeast 18.3%, Pf growth 96h 2.08µM*, Sm TGR inh 1.4% and Pf growth 48h -0.1%.
`O=C(Cn1c(=O)nc(-c2ccccc2)c2cc(Cl)ccc21)NCCc1ccccc1` gave Sm TGR inh -11.4%.
Screening COc1ccc2c(c1)OC[C@H]1[C@H]2N2C(=O)c3cc(Br)ccc3NC(=O)[C@@]2(C)[C@H]1c1ccccc1 returned SARS PLP yeast 0.8%, Pf growth 96h 5.22µM*, Sm TGR inh -0.5% and Pf growth 48h 1.65µM*.
`CCOC(=O)N1CCC(NC(=O)CCc2c(C)nc3c(c(C)nn3C(C)(C)C)c2C)CC1` gave SARS PLP yeast 12.9%, Pf growth 96h 57.1%, Sm TGR inh -10.4% and Pf growth 48h 11.7µM*.
For O=C1C(Cc2ccccc2)Nc2ncnc(N3CCN(c4ccccc4)CC3)c2N1Cc1ccccc1 (centres undefined) the results were SARS PLP yeast -0.1%, Pf growth 96h 2.94µM*, Sm TGR inh inconclusive and Pf growth 48h 2.94µM*.
COc1ccc(/C=C/C(=O)Nc2cc(S(=O)(=O)N3CCOCC3)ccc2OC)cc1 was read as SARS PLP yeast 0.7%.
For CCOc1ccc(-n2nc3c(=O)[nH]nc(C)c3c2C)cc1 the results were SARS PLP yeast 11.1%, Pf growth 96h 1.7%, Sm TGR inh -10.0% and Pf growth 48h 11.2%.
Screening COc1ccccc1CNC(=O)c1cnc2sc(N3CCCCC3)nn2c1=O returned Sm TGR inh 3.3%.
For Cc1nc(Sc2ccc(Cl)cc2)c(C#N)c(C)c1[N+](=O)[O-] the results were SARS PLP yeast 0.7%, Pf growth 96h 11.7µM*, Sm TGR inh 5.3% and Pf growth 48h inconclusive.
`COc1cc(-c2nc3ccccn3c2NCc2ccccc2)ccc1SC1CCCCC1` gave SARS PLP yeast -2.9%, Pf growth 96h inconclusive, Sm TGR inh 3.8% and Pf growth 48h 5.22µM*.
For Cc1nc2ccccn2c(=O)c1CCN1CCC(C(=O)c2ccc(F)cc2)CC1 the results were SARS PLP yeast -3.4%, Pf growth 96h 10.7µM*, Sm TGR inh 6.8% and Pf growth 48h inconclusive.
Screening COc1ccc(S(=O)(=O)CC2(O)CCN(C(=O)C(C)(C)C)CC2)cc1 returned SARS PLP yeast 1.4%, Pf growth 96h 36.9%, Sm TGR inh 0.1% and Pf growth 48h 256.9%.
Screening Cc1ccc(CN(C(=O)COc2ccccc2Cl)c2ccccn2)o1 returned Sm TGR inh 39.8µM*.
CN(C)Cc1cc(CN(C)C)c(O)c(CCc2ccccc2)n1 was read as SARS PLP yeast -4.5%, Pf growth 96h -34.4% and Sm TGR inh inconclusive.
COc1cccc(C2/C(=C(/O)c3ccccc3)C(=O)C(=O)N2Cc2ccco2)c1 (centres undefined) was read as SARS PLP yeast 0.3%, Pf growth 96h -14.7%, Sm TGR inh 50.1µM* and Pf growth 48h 6.3%.
c1ccc2c(OCCCN3CCCCCC3)cccc2c1 was read as SARS PLP yeast -7.8%, Pf growth 96h -16.3%, Sm TGR inh -25.4% and Pf growth 48h inconclusive.
For O=C1CCSC2(C(=O)N(Cc3ccc(F)cc3)c3ccccc32)N1c1ccc(F)c(F)c1 (centres undefined) the results were Sm TGR inh 11.0%.
Screening O=C(NC(=S)Nc1ccc(F)cc1)c1ccc2c(c1)OCCO2 returned SARS PLP yeast -0.9%, Pf growth 96h inconclusive, Sm TGR inh 11.2µM* and Pf growth 48h 131.6%.
For CCCCN(C(=O)C1CCC1)c1c(N)n(CCC)c(=O)[nH]c1=O the results were SARS PLP yeast -1.3%, Pf growth 96h 19.1%, Sm TGR inh 6.0% and Pf growth 48h 1.0%.
COC(=O)/C(=C/c1cn(C(C)=O)c2ccccc12)[N+](=O)[O-] was read as SARS PLP yeast 5.8%, Pf growth 96h -6.1%, Sm TGR inh 3.55µM* and Pf growth 48h 2.7%.
Cc1ccc(CNC(=O)c2nnn(Cc3ccc(F)cc3)c2N)cc1 was read as Sm TGR inh 1.3%.
Screening COc1cc(-c2cc3n(C)c(C)c(CCC(=O)NC4CCCCC4)c(=O)n3n2)cc(OC)c1OC returned Sm TGR inh -2.6%.
`CC(=O)N1c2ccccc2N(Cc2ccc(C)cc2C)C(=O)C1(C)C` gave SARS PLP yeast -7.7%, Pf growth 96h 1.65µM* and Sm TGR inh -9.2%.
For COc1ccc(S(=O)(=O)N2CCOCC2)cc1NC(=O)CCCOc1ccccc1 the results were SARS PLP yeast -8.4%.
Screening COc1ccc(S(=O)(=O)N2CCC(C(=O)NCc3ccncc3)CC2)cc1Cl returned SARS PLP yeast -0.1%, Pf growth 96h 1.85µM*, Sm TGR inh -1.9% and Pf growth 48h 28.8%.
O=C(NCc1ccc2c(c1)OCO2)C1CCN(S(=O)(=O)N2CCCCC2)CC1 was read as SARS PLP yeast 10.3%, Pf growth 96h 15.0%, Sm TGR inh -15.9% and Pf growth 48h 11.1%.
`O=C(C[n+]1cccc2ccccc21)c1ccc(Cl)cc1` gave SARS PLP yeast -0.5%, Pf growth 96h 18.2% and Sm TGR inh -3.4%.
Screening Cn1nc(C(F)(F)F)c(-c2ccc(F)cc2)c1NC(=O)Nc1ccc(F)cc1 returned SARS PLP yeast -0.2%, Pf growth 96h 0.465µM*, Sm TGR inh 20.6% and Pf growth 48h 0.828µM*.
O=C(CCOc1ccccc1)Nc1ccc(Cl)c(S(=O)(=O)N2CCOCC2)c1 was read as SARS PLP yeast -8.3%, Pf growth 96h inconclusive, Sm TGR inh -5.7% and Pf growth 48h inconclusive.
`CCCCCN(C(=O)CCC(=O)OCc1ccc(C(C)C)cc1)c1c(N)n(CCCC)c(=O)[nH]c1=O` gave SARS PLP yeast -0.4%, Pf growth 96h 10.4µM*, Sm TGR inh 0.5% and Pf growth 48h 35.5%.
